High-throughput results: PubChem, several laboratories
Only a selection was taken, and hits are over-represented in it overall.
GIRK2 act = GIRK2 channel activators by thallium flux; 34,000 tested, under 10 active; activation (% efficacy), % for hits at 37.5 µM; HEK293 GIRK2/NPY4 cells, thallium flux fluorescence;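 active means primary screen hit, no activity in plain HEK293 cells, and in GIRK2-only cells above 5% efficacy rising with concentration; inactive means the rest, including fluorescent compounds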;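 further: efficacy is normalized control-subtracted fluorescence 15 s after thallium addition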
AMPAR-TARP mod = modulators of AMPA receptor GluA2-stargazin complexes; O88602+P19491; HEK293 GluA2+stargazin, membrane potential dye (FDSS), glutamate EC50; hits were called plate by plate, in both directions; calls only at 30 µM; 40,000 tested, 3.5% active; AID 1259245;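 active means any of four per-well response measures lying three or more SD from its plate-wide compound average, in either direction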
Calls only.

How did COc1ccccc1N(CC(O)CN1CCN(C)CC1)S(=O)(=O)c1ccccc1 (stereo not given) do in these assays?
AMPAR-TARP mod: inactive

What do the screens show for `Cc1ccccc1Cn1cc(C(=O)Nc2cccc([N+](=O)[O-])c2)ccc1=O`?
GIRK2 act: inactive; AMPAR-TARP mod: inactive

What do the screens show for `CC(C)CS(=O)(=O)NCC1(c2cccs2)CCOCC1`?
GIRK2 act: inactive; AMPAR-TARP mod: inactive

How did CCOc1cc(/C=C2\SC(=S)N(c3ccccc3Br)C2=O)ccc1O do in these assays?
AMPAR-TARP mod: inactive

Results for O=C(NCCc1ccsc1)C1(c2ccc(Cl)cc2)CCCC1 ?
GIRK2 act: inactive; AMPAR-TARP mod: active

What do the screens show for `Cc1cc(C)c2sc(N3CCN(C(=O)c4cc(C)no4)CC3)nc2c1`?
GIRK2 act: inactive; AMPAR-TARP mod: inactive

How did CC(C)COC(=O)Nc1nc(CC(=O)NCc2ccc(F)cc2)cs1 do in these assays?
GIRK2 act: inactive

How did O=C(c1ccc(F)cc1F)N1CCN(c2ccc3nnc(-c4ccco4)n3n2)CC1 do in these assays?
GIRK2 act: inactive; AMPAR-TARP mod: inactive

How did CCOC(=O)NCc1nc2ccccc2n1Cc1ccccc1F do in these assays?
GIRK2 act: inactive; AMPAR-TARP mod: active

How did O=C1CCCN1c1cccc(NS(=O)(=O)c2cccc(Cl)c2)c1 do in these assays?
GIRK2 act: inactive; AMPAR-TARP mod: inactive

What do the screens show for `CCOC(=O)CCC(=O)Nc1ccc(C)c(N2CCCCC2=O)c1`?
GIRK2 act: inactive; AMPAR-TARP mod: inactive

How did Cc1cc(C)c(C)c(Cn2c(CCCO)nc3ccccc32)c1C do in these assays?
GIRK2 act: inactive; AMPAR-TARP mod: active

How did O=S(=O)(N1CCOCC1)n1nnc2ccccc21 do in these assays?
GIRK2 act: inactive; AMPAR-TARP mod: inactive

What do the screens show for `O=S(=O)(c1cccc2c(S(=O)(=O)N3CCCCCC3)cccc12)N1CCCCCC1`?
AMPAR-TARP mod: inactive

What do the screens show for `COc1ccc(C)cc1NC(=O)CSc1ccc(NC(C)=O)nn1`?
GIRK2 act: inactive

How did CCOC(=O)CCC(=O)Nc1cccc(-c2cnc3n2CCC3)c1 do in these assays?
GIRK2 act: inactive; AMPAR-TARP mod: active

What do the screens show for `Cc1ccc(-n2nnc(C(=O)OCc3nc(-c4ccccc4C)oc3C)c2C)cc1`?
AMPAR-TARP mod: active

How did COc1cccc(NC(=O)NCC2(c3cccs3)CC2)c1 do in these assays?
GIRK2 act: inactive; AMPAR-TARP mod: active

What do the screens show for `COc1ccc(CCS(=O)(=O)NCC2CCN(C)CC2)cc1`?
GIRK2 act: inactive; AMPAR-TARP mod: inactive

Results for CCCCn1cnc2c(-c3ccccc3)cn(CC(=O)Nc3cccc(C(C)=O)c3)c2c1=O ?
GIRK2 act: inactive; AMPAR-TARP mod: inactive

What do the screens show for `NC(=O)CSc1nnc(CCn2ccc(=O)[nH]c2=O)o1`?
GIRK2 act: inactive; AMPAR-TARP mod: inactive

How did C=CCN1CC(c2nc3ccccc3n2Cc2ccc(Cl)cc2)CC1=O (stereo not given) do in these assays?
AMPAR-TARP mod: active

How did CCN(CC)C(=O)CSc1ccnc2c1c(=O)n(C)c(=O)n2C do in these assays?
GIRK2 act: inactive; AMPAR-TARP mod: inactive

What do the screens show for `CCOc1ccc(-c2ccc(=O)n(CC(=O)N3CCN(c4ccccc4)CC3)n2)cc1`?
GIRK2 act: inactive; AMPAR-TARP mod: inactive

How did O=S(=O)(/C=C/c1ccccc1)N1CCN(c2ccc(-c3ccco3)nn2)CC1 do in these assays?
GIRK2 act: inactive; AMPAR-TARP mod: inactive

Results for O=C1CCS(=O)(=O)N1c1ccc(S(=O)(=O)NCCc2cccs2)cc1 ?
GIRK2 act: inactive; AMPAR-TARP mod: active

How did O=C(Nc1nc2c(s1)CSc1ccccc1-2)c1cc2ccccc2o1 do in these assays?
AMPAR-TARP mod: active

What do the screens show for `COC(=O)c1ccccc1NC(=O)Cn1c(=O)c(CNc2ccccc2)cc2ccc(OC)cc21`?
GIRK2 act: inactive; AMPAR-TARP mod: inactive

Results for COc1ccc(S(=O)(=O)CCC(=O)Nc2nnc(-c3cc(C)n(C)n3)o2)cc1 ?
GIRK2 act: inactive; AMPAR-TARP mod: inactive

How did CCNC(=O)C1CCN(c2cc(SCC(=O)Nc3cc(Cl)ccc3OC)ncn2)CC1 do in these assays?
GIRK2 act: inactive; AMPAR-TARP mod: inactive

What do the screens show for `CCCNC(=O)CSc1ccnc2c1c(=O)n(C)c(=O)n2C`?
GIRK2 act: inactive; AMPAR-TARP mod: inactive

How did CCOC(=O)Cn1c(=O)c2c(nc3n2CCCN3c2cc(C)ccc2OC)n(C)c1=O do in these assays?
AMPAR-TARP mod: inactive

What do the screens show for `Cc1nnsc1C(=O)N1CCC(CNC(=O)c2cccc(Cl)c2)CC1`?
GIRK2 act: inactive; AMPAR-TARP mod: inactive

Results for O=c1[nH]c2c(s1)C1c3ccccc3OC3CCCC(S2)C31 (stereo not given) ?
AMPAR-TARP mod: active

What do the screens show for `CCC(=O)Nc1sc2c(c1-c1nc3ccccc3s1)CCN(C(C)C)C2`?
AMPAR-TARP mod: inactive
